Holding throughout (assay): DAPPL (digital affinity profiling via proximity ligation, sequencing); 10 mM Tris-HCl pH 7.5, 50 mM NaCl, 1 mM DTT, 4% glycerol, room temperature, 30 min; GST-TFs on glutathione beads, 16-mer random dsDNA library, 0.1% formaldehyde crosslink after washing; high values mean tight binding
One test addresses T1, FEV (Homo sapiens, UniProt Q99581 1-238).
T1 sequence: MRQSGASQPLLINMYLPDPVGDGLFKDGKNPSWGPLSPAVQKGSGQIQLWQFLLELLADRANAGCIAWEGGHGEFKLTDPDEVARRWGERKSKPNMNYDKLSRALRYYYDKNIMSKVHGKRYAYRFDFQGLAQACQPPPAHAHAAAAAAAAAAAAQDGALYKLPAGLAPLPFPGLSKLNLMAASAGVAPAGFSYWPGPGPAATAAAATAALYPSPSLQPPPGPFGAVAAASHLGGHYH
The conditions noted are these: protein: recombinant; tags: N-terminal GST; dsDNA, one strand shown. The method in brief:
(§1)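 In yeast, human transcription factors were expressed with a GST fusion, then pulled down on glutathione beads and given DNA barcodes. Pooled with a tag-only sample, they were exposed to 200 nmole of a 16-mer random double-stranded DNA library (Tris/NaCl/DTT/glycerol buffer, room temperature, 30 min), washed, crosslinked with 0.1% formaldehyde, proximity-ligated using BsaI/T4 ligase for 1 h at 37 °C, PCR-amplified and read on an Illumina NextSeq500. Each hexamer's frequency of reads for a factor, divided by the matching frequency for the tag-only sample, gives the binding signal.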

Another test concerns the target ETV5 (Homo sapiens, UniProt P41161 1-510). The following applies: protein: recombinant; tags: N-terminal GST; dsDNA, one strand shown. The gist of the method:
as §1

A further test concerns the target HSF1 (Homo sapiens, UniProt Q00613 1-529). The following applies: protein: recombinant; tags: N-terminal GST; chain copies: 3; dsDNA, one strand shown. The gist of the method:
as §1

In the next test the target is T2, SPIC (Homo sapiens, UniProt Q8N5J4 1-248).
T2 sequence: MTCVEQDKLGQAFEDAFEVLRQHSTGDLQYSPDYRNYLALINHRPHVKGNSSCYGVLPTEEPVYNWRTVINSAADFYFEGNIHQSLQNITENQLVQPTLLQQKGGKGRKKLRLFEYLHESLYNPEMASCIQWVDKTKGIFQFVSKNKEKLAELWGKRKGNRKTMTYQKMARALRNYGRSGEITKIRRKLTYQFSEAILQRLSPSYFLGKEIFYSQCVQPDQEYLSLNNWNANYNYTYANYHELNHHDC
The conditions noted are these: protein: recombinant; tags: N-terminal GST; dsDNA, one strand shown. The gist of the method: as §1

In the next test the target is ELF4 (Homo sapiens, UniProt Q99607 1-663). The following applies: protein: recombinant; tags: N-terminal GST; dsDNA, one strand shown. The method in brief:
as §1

The target in another test is T3, ELK4 (Homo sapiens, UniProt P28324-2 1-405).
T3 sequence: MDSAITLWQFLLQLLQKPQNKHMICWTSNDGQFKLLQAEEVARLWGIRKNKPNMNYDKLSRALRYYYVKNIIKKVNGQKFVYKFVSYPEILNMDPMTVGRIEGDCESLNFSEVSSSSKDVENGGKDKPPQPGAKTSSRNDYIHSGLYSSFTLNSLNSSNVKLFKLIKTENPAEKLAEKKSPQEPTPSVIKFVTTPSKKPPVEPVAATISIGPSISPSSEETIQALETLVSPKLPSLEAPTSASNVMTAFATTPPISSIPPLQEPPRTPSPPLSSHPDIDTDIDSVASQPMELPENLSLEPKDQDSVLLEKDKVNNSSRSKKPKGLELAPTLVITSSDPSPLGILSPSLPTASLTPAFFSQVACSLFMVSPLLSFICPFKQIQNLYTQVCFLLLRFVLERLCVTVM
The following applies: protein: recombinant; tags: N-terminal GST; dsDNA, one strand shown. The gist of the method: as §1

A further test has as its target T4, ETV2 (Homo sapiens, UniProt O00321 1-342).
T4 sequence: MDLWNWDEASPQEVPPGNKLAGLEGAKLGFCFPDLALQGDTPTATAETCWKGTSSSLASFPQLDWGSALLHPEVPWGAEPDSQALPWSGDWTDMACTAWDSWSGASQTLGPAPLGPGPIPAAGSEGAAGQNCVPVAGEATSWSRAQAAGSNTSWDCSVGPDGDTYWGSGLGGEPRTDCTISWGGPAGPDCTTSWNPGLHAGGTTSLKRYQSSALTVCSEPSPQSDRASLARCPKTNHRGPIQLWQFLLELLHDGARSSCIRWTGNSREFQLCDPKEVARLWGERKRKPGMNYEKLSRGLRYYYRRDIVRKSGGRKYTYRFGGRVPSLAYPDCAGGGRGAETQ
The conditions noted are these: protein: recombinant; tags: N-terminal GST; dsDNA, one strand shown. The gist of the method: as §1

The target of a further test is T5, ELF3 (Homo sapiens, UniProt P78545 1-371).
T5 sequence: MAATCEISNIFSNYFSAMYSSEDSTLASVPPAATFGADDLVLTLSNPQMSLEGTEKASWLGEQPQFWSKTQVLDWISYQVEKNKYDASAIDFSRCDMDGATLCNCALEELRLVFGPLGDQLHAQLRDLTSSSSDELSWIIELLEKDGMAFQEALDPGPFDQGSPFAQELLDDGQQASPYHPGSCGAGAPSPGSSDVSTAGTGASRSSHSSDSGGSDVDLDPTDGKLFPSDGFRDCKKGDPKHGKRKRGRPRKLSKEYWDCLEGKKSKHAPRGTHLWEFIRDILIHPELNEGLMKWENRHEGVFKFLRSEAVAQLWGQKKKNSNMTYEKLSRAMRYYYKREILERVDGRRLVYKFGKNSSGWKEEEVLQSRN
The following applies: protein: recombinant; tags: N-terminal GST; dsDNA, one strand shown. The gist of the method: as §1

The target in the next test is CRX (Homo sapiens, UniProt O43186 1-299). The conditions noted are these: protein: recombinant; tags: N-terminal GST; dsDNA, one strand shown. The gist of the method: as §1
Chain of CRX (O43186 whole entry): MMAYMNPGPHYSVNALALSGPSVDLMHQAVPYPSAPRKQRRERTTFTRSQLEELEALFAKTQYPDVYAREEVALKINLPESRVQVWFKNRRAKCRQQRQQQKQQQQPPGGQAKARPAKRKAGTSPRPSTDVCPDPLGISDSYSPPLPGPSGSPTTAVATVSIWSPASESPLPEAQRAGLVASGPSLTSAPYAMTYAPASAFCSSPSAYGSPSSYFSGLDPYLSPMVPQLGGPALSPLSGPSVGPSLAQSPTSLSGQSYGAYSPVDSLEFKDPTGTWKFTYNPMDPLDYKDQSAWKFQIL
A further test deals with ETV1 (Homo sapiens, UniProt P50549 1-477). The conditions noted are these: protein: recombinant; tags: N-terminal GST; dsDNA, one strand shown. The method in brief: as §1
Chain of ETV1 (P50549 whole entry): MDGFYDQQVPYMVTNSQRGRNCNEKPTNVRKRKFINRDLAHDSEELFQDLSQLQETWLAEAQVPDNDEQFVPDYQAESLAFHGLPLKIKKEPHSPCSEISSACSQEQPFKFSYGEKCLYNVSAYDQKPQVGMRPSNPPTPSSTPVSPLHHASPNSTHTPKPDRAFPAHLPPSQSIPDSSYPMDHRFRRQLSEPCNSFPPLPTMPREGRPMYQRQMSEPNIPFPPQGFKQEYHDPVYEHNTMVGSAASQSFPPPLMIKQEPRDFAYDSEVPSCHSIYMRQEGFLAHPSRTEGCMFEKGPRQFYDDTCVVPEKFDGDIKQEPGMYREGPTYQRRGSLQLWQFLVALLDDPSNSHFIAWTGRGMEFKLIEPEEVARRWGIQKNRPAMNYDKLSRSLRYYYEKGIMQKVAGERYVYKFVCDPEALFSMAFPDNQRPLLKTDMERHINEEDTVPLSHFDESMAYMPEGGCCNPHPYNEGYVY
In another test the target is T6, ERF (Homo sapiens, UniProt P50548 1-548).
T6 sequence: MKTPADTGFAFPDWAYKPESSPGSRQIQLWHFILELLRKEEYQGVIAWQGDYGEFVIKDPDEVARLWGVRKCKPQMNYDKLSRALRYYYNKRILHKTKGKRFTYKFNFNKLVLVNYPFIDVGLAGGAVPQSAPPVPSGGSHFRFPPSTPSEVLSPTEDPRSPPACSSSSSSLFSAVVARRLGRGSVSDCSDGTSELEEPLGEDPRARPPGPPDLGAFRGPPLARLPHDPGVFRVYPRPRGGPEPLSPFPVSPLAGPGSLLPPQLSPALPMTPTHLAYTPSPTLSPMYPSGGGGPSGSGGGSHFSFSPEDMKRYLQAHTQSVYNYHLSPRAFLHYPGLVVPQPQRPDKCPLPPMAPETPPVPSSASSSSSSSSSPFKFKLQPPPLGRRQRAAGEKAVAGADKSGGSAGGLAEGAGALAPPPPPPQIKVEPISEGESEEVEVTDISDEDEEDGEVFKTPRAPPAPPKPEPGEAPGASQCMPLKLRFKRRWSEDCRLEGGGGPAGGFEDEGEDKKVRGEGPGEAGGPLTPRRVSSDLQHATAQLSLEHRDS
The following applies: protein: recombinant; tags: N-terminal GST; dsDNA, one strand shown. The method in brief: as §1

The next test concerns the target T7, ETV3L (Homo sapiens, UniProt Q6ZN32 1-361).
T7 sequence: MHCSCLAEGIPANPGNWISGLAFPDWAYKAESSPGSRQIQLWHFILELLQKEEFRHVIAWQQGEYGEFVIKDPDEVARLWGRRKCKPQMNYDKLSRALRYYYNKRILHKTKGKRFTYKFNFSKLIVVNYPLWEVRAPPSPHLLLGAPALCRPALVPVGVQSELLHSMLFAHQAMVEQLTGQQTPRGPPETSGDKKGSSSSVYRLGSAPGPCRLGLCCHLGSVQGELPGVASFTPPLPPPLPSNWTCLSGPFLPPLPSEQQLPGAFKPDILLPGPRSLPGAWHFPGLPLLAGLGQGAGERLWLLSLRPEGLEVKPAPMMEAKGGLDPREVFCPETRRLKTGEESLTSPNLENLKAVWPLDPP
The following applies: protein: recombinant; tags: N-terminal GST; dsDNA, one strand shown. The gist of the method: as §1

The next test deals with T8, ETS2 (Homo sapiens, UniProt P15036 1-469).
T8 sequence: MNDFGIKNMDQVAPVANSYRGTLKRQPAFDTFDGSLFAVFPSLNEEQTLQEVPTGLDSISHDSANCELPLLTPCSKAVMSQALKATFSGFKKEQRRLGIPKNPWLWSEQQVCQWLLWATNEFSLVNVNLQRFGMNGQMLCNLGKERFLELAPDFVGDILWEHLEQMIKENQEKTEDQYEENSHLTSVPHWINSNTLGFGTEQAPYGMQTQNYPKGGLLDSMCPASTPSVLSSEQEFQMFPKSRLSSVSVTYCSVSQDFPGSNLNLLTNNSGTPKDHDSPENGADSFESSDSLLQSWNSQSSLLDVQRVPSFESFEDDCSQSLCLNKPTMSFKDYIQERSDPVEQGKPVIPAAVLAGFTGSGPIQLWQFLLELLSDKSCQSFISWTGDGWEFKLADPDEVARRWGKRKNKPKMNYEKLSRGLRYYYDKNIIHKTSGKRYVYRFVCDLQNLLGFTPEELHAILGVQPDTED
The following applies: protein: recombinant; tags: N-terminal GST; dsDNA, one strand shown. The gist of the method:
as §1

For the next test, the target named is T9, SPDEF (Homo sapiens, UniProt O95238 1-335).
T9 sequence: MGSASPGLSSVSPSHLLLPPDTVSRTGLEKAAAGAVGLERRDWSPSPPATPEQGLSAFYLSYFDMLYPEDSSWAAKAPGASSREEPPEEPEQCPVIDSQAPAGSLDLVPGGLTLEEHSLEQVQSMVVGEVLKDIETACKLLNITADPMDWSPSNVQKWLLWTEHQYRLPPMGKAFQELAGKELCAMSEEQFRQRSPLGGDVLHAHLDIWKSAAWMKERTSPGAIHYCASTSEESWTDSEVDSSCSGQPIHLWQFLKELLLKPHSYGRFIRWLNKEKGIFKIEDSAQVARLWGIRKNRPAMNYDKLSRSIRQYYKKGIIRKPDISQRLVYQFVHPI
The following applies: protein: recombinant; tags: N-terminal GST; dsDNA, one strand shown. The method in brief:
as §1

A further test concerns the target T10, ETV7 (Homo sapiens, UniProt Q9Y603 1-341).
T10 sequence: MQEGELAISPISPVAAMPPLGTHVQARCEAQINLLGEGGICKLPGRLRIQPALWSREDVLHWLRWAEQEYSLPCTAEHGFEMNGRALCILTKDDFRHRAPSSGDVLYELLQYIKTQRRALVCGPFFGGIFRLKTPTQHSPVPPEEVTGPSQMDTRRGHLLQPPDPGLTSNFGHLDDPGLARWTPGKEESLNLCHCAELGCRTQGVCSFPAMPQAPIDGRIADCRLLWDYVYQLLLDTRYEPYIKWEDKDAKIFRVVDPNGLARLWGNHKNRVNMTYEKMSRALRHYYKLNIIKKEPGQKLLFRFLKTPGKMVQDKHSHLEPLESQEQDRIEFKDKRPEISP
The following applies: protein: recombinant; tags: N-terminal GST; dsDNA, one strand shown. The method in brief:
as §1

The target of a further test is T11, ELF5 (Homo sapiens, UniProt Q9UKW6-2 1-255).
T11 sequence: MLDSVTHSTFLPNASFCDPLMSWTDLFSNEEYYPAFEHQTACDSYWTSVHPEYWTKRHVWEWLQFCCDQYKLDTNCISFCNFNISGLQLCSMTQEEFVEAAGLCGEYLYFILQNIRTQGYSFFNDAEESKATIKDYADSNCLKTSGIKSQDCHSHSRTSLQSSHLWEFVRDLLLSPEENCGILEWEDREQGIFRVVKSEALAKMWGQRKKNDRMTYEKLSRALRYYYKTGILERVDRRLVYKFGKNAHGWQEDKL
The following applies: protein: recombinant; tags: N-terminal GST; dsDNA, one strand shown. The gist of the method:
as §1

Another test deals with T12, ETV3 (Homo sapiens, UniProt P41162-2 1-143).
T12 sequence: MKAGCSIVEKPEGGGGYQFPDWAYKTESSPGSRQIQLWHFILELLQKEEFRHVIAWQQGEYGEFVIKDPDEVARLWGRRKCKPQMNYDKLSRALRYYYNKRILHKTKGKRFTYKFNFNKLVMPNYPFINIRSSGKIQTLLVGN
The conditions noted are these: protein: recombinant; tags: N-terminal GST; dsDNA, one strand shown. The gist of the method:
as §1

The target of a further test is ETV6 (Homo sapiens, UniProt P41212 1-452). The following applies: protein: recombinant; tags: N-terminal GST; dsDNA, one strand shown. The gist of the method:
as §1

Chain of ELF4 (Q99607 whole entry): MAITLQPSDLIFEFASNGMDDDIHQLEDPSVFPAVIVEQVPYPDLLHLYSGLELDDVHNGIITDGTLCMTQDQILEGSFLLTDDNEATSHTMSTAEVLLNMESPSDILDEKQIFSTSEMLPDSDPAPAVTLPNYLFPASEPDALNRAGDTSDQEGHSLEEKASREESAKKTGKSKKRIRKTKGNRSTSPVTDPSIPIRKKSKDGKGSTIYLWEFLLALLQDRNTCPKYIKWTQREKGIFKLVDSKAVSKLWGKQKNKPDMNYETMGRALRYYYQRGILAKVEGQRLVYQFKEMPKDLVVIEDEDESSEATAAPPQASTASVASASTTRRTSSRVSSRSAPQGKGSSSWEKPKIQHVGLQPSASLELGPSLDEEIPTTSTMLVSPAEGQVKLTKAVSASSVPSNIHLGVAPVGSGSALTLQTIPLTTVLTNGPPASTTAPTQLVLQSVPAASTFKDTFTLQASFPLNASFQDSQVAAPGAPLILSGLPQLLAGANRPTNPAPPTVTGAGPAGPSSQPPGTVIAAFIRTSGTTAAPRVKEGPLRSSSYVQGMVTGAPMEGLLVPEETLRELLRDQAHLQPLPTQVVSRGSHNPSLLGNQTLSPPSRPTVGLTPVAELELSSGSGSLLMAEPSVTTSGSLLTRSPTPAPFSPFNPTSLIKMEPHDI
Chain of ETV5 (P41161 whole entry): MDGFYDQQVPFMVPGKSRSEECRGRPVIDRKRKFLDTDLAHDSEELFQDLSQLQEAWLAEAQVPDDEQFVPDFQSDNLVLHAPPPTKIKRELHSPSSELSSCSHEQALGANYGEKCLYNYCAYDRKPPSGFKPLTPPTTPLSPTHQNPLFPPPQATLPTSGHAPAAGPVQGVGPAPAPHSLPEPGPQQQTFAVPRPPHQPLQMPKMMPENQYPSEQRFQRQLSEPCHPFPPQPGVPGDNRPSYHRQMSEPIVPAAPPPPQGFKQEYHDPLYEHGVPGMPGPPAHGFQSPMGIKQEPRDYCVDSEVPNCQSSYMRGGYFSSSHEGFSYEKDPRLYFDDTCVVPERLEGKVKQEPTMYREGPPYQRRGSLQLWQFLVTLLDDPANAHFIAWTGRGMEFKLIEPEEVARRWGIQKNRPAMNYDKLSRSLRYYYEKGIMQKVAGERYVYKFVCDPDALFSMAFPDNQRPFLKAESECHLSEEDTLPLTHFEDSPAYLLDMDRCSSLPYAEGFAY
Chain of ETV6 (P41212 whole entry): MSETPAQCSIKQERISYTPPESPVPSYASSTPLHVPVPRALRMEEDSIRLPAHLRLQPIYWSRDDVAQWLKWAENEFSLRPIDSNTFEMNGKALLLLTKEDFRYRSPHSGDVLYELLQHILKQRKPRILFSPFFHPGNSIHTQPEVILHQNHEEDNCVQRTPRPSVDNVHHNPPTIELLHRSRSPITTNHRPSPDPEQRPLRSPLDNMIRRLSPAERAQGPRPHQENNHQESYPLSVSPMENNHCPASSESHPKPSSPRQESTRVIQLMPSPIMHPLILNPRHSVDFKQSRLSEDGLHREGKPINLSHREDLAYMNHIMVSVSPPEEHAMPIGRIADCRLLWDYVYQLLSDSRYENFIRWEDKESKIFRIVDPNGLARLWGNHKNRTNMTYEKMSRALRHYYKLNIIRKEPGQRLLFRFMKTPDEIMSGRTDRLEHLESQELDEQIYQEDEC
Chain of HSF1 (Q00613 whole entry): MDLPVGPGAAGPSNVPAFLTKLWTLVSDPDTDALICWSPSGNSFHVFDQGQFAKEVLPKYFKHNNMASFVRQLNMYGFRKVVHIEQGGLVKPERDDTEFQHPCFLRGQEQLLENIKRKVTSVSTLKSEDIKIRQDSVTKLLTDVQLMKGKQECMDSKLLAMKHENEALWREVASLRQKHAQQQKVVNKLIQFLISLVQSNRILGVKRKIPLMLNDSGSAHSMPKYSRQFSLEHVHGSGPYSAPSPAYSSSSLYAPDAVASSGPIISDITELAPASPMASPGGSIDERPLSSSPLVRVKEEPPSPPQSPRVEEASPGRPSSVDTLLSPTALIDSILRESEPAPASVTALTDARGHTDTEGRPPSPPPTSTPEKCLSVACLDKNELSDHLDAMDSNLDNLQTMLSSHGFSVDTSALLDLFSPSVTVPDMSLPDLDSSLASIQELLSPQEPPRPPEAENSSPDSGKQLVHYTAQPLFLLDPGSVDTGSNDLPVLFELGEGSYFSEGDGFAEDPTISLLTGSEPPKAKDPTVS

Consider TAATAT, for which the binding signal with FEV was 1.25 fold enrichment (6-mer frequency, TF over GST control); in the test with ETV5 it was 1.26 fold enrichment (6-mer frequency, TF over GST control); with HSF1, 1.58 fold enrichment (6-mer frequency, TF over GST control); in the test with SPIC, 1.16 fold enrichment (6-mer frequency, TF over GST control); with ELF4, 1.28 fold enrichment (6-mer frequency, TF over GST control); in the test with ELK4, 1.37 fold enrichment (6-mer frequency, TF over GST control). Besides, the binding signal with ETV2 was 1.31 fold enrichment (6-mer frequency, TF over GST control); in the test with ELF3, 1.25 fold enrichment (6-mer frequency, TF over GST control); with CRX, 2.01 fold enrichment (6-mer frequency, TF over GST control); in the test with ETV1, 1.27 fold enrichment (6-mer frequency, TF over GST control); in the test with ERF it was 1.35 fold enrichment (6-mer frequency, TF over GST control); with ETV3L it was 1.34 fold enrichment (6-mer frequency, TF over GST control). Besides, the binding signal was 1.24 fold enrichment (6-mer frequency, TF over GST control) with ETS2; 1.23 fold enrichment (6-mer frequency, TF over GST control) in the test with SPDEF; 1.35 fold enrichment (6-mer frequency, TF over GST control) in the test with ETV7; 1.22 fold enrichment (6-mer frequency, TF over GST control) with ELF5; 1.23 fold enrichment (6-mer frequency, TF over GST control) with ETV3; 1.23 fold enrichment (6-mer frequency, TF over GST control) with ETV6.

(Values after article PMC7862700, “An all-to-all approach to the identification of sequence-specific readers for epigenetic DNA modifications on cytosine”.)
